# PubChem BioAssay (NCI)
# This is part of a sample that, as a whole, favours compounds with a hit. Of some 83,000 tested, about 20% had one in any assay.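 Note: values are percent growth. 100 is the growth of untreated cells, values between 100 and 0 indicate rising inhibition; between -100 and 0 indicates cell death.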 A number with no mark means an inactive call. Activity calls are given as the source filed them. Rule for the calls: active = growth percent below 10; inactive = the rest.
# Test system: UACC-257 melanoma
# Assay: NCI-60 one-dose screen, 48 h (100 = growth as untreated, 0 = no growth, -100 = all killed)
# Conditions: 10 µM
row,Compound,growth
1,CC(=O)Nc1nc(C(=O)N2N=C(C)/C(=C/c3cccs3)C2=O)cs1,91.7%
2,COc1ccc(-c2nnc(COc3ccc(NC(=O)Nc4ccc(Cl)c(C(F)(F)F)c4)cc3F)o2)cc1,30.3%
3,COc1ccc(C2CC(c3cccs3)=NN2c2ccc(S(=O)(=O)NC(=O)NCc3cccc(OC)c3)cc2)cc1 (stereo not given),30%
4,O=C(Nc1cccc(C(F)(F)F)c1)Nc1ccc(OCc2nnc(-c3ccccc3)o2)c(F)c1,70%
5,COc1ccc(-c2nnc(COc3ccc(NS(=O)(=O)c4ccc(OC)cc4)cc3F)o2)cc1,74.9%
6,COc1ccc(/C=C2\C(=O)N(C(=O)c3csc(NC(C)=O)n3)N=C2C)cc1,89.2%
7,Nc1c(C(=O)Nc2cccc([N+](=O)[O-])c2)sc2nc3c(cc12)C(O)CCC3 (stereo not given),66.8%
8,CCc1cccc(C)c1NC(=O)c1sc2nc3c(cc2c1N)C(=O)CCC3,66.6%
9,CC[C@H](C)[C@@H]1NC(=O)[C@H]([C@@H](C)O)NC(=O)C(Cc2ccccc2)NC(=O)[C@@H]2CCCN2C(=O)C(C(C)C)NC(=O)C(Cc2ccccc2)NC(=O)CNC(=O)[C@@H]2CCCN2C1=O (stereo not given in full),60.7%
10,FC(F)(F)c1cccc(-n2nnc3cnc(Nc4ccc(N5CCCCC5)cc4)nc32)c1,63.4%
11,COc1cc(CCn2nnc3c(Nc4ccc(N5CCOCC5)cc4)ncnc32)cc(OC)c1,102%
12,Nc1c(C(=O)Nc2cccc(Cl)c2Cl)sc2nc3c(cc12)C(=O)CCC3,76.9%
13,O=Nc1c(-c2c(O)[nH]c3ccc([N+](=O)[O-])cc23)[nH]c2ccc(O)cc12,9.29% (active)
14,COc1cc(-c2n[nH]nc2-c2ccc3c(c2)OCCO3)cc(OC)c1OC,61.7%
15,Cc1cc(Nc2nc(-c3ccncc3)nc3ccccc23)n[nH]1,90%
16,O=C(Nc1cc(C(F)(F)F)cc(C(F)(F)F)c1)Nc1ccc(OCc2nnc(-c3ccc(Cl)cc3)o2)c(F)c1,2.65% (active)

# Test system: M14 melanoma
# Assay: as above
# Conditions: 10 µM unless noted
row,Compound,growth
1,CC(=O)Nc1nc(C(=O)N2N=C(C)/C(=C/c3cccs3)C2=O)cs1,101%
2,COc1ccc(-c2nnc(COc3ccc(NC(=O)Nc4ccc(Cl)c(C(F)(F)F)c4)cc3F)o2)cc1,9.03% (active)
3,COc1ccc(OC)c(NC(=O)c2cc(S(=O)(=O)N3CCc4ccccc43)ccc2OC)c1,98.8%
4,CC(C)(C)c1cc(-c2nc3ccc(N4CCN(CCO)CC4)cc3[nH]2)cc(C(C)(C)C)c1O,-40.5% (active)
5,COc1cc2oc(-c3cccc(NC(=O)Nc4ccc5c(c4)OCO5)c3)cc(=O)c2c(OC)c1OC,-9.91% (active)
6,COc1ccc(NC(=O)/N=c2\oc3c(OC)cccc3cc2-c2cc3ccccc3[nH]2)cc1,93.5%
7,CCN1C(=S)N(CC)C2Nn3c(s/c(=C4\C(=O)N(C)c5ccccc54)c3=O)=NC21 (stereo not given),70.2%
8,COc1ccc(/C=C2\Oc3cc(OCCN4CCCC4)ccc3C2=O)c(OC)c1,98.9%
9,COc1ccc(C2CC(c3cccs3)=NN2c2ccc(S(=O)(=O)NC(=O)NCc3cccc(OC)c3)cc2)cc1 (stereo not given),52.1%
10,O=C(Nc1cccc(C(F)(F)F)c1)Nc1ccc(OCc2nnc(-c3ccccc3)o2)c(F)c1,40.9%
11,NC(=O)c1c(NC(=O)c2ccc(OCC3CCCO3)cc2)sc2c1CCCC2 (stereo not given),108%
12,CC(C)(C)OC(=O)N1C/C(=C\c2cccs2)C(=O)/C(=C/c2cccs2)C1,98.3%
13,COc1ccc(-c2nnc(COc3ccc(NS(=O)(=O)c4ccc(OC)cc4)cc3F)o2)cc1,78.2%
14,COc1ccc(/C=C2\C(=O)N(C(=O)c3csc(NC(C)=O)n3)N=C2C)cc1,98.7%
15,NC(=O)c1c(NC(=O)c2ccc3c(c2)OCO3)sc2c1CCC(=O)C2,16.7%
16,COc1ccc(OC)c(/C=C2\Oc3cc(OCCN4CCCC4)ccc3C2=O)c1,98.4%
17,CCCCNc1nnc(-c2cc(-c3cc4ccccc4o3)nn2-c2ccccc2)o1,108%
18,Nc1c(C(=O)Nc2cccc([N+](=O)[O-])c2)sc2nc3c(cc12)C(O)CCC3 (stereo not given),35.3%
19,O=c1oc2c([nH]c3ccc4ccccc4c32)c2ccccc12,109%
20,CCc1cccc(C)c1NC(=O)c1sc2nc3c(cc2c1N)C(=O)CCC3,12.5%

row,Compound,growth
1,C#CCN1C(=O)/C(=c2\sc3n(c2=O)C2C(NN=3)N(CC)C(=O)N2CC)c2ccccc21 (stereo not given),26.1%
2,OCc1c(-c2ccccc2)nc2sccn12,102%
3,C#CCN1C(=O)/C(=c2\sc3n(c2=O)NC2C(N=3)N(CC)C(=O)N2CC)c2ccccc21 (stereo not given),80.7%
4,CSc1nc(-c2cc3ccccc3o2)cc(-c2ccc(Cl)cc2)c1C#N,67.6%
5,O=C1CCCCC=C1C[N+](=O)[O-],91.3%
6,CCCCCCCCCCCCCCCCCCOc1cccc(CCOP(=O)(O)OCC[N+](C)(C)C)c1,93.4%
7,CC[C@H](C)[C@@H]1NC(=O)[C@H]([C@@H](C)O)NC(=O)C(Cc2ccccc2)NC(=O)[C@@H]2CCCN2C(=O)C(C(C)C)NC(=O)C(Cc2ccccc2)NC(=O)CNC(=O)[C@@H]2CCCN2C1=O (stereo not given in full),22.2%
8,COc1cc(C2C3=C(COC3=O)Nc3c2ccc2c3CCCC2)cc2c1OCO2 (stereo not given),13.3%
9,FC(F)(F)c1cccc(-n2nnc3cnc(Nc4ccc(N5CCCCC5)cc4)nc32)c1,33.8%
10,COc1cc(CCn2nnc3c(Nc4ccc(N5CCOCC5)cc4)ncnc32)cc(OC)c1,85.5%
11,Nc1c(C(=O)Nc2cccc(Cl)c2Cl)sc2nc3c(cc12)C(=O)CCC3,80.8%
12,COC(=O)c1ccc2nc(-c3cc4ccccc4n3C)n(CCCCOc3cc4c(cc3OC)C(=O)N3CCC[C@H]3C=N4)c2c1,-12.7% (active)
13,O=Nc1c(-c2c(O)[nH]c3ccc([N+](=O)[O-])cc23)[nH]c2ccc(O)cc12,11.4%
14,Nc1nc(-c2cc3ccccc3o2)cc(=O)c(=O)[nH]1,106%
15,COc1cc(-c2n[nH]nc2-c2ccc3c(c2)OCCO3)cc(OC)c1OC,16.5%
16,Nc1nc(Cl)c2c(ncn2Cc2ccc(CCl)cc2)n1,97.2%
17,Cc1cc(Nc2nc(-c3ccncc3)nc3ccccc23)n[nH]1,65.7%
18,O=C(Nc1cc(C(F)(F)F)cc(C(F)(F)F)c1)Nc1ccc(OCc2nnc(-c3ccc(Cl)cc3)o2)c(F)c1,18.6%
19,CCN1C(=O)N(CC)C2Nn3c(s/c(=C\c4cccc(F)c4)c3=O)=NC21 (stereo not given),89.6%
